Rows were chosen to be rich in hits. Some 3.7% of all compounds tested hit in one or more screens of this group.
BoNT F protease – BoNT/F light chain protease inhibitors, primary screen, biochemical, flow cytometry, MLPCN library. 360,000 tested, 0.22% active. Multiplex microsphere protease cleavage assay. Botulinum neurotoxin type F light chain protease (Clostridium botulinum). inhibition, % at 10 µM. AID 588497, 2011; in the data active = inhibition above about 35%, passing the limit was not always enough; inconclusive = no clear call, values can overlap the other calls; note: plate controls were buffer without enzyme for full effect and enzyme alone for no effect
Autofluor counter – compound fluorescence in toxin protease inhibitor counterscreen. compound autofluorescence counterscreen, microsphere flow cytometry; active compounds read high. fluorescence intensity (test concentration not listed). 360,000 tested, 3.1% active. AID 624483; in the data active = fluorescence intensity above about 16000; inconclusive = no clear call, values can overlap the other calls
Anthrax LF inh2 – Bacillus anthracis LF protease inhibitors, primary screen, biochemical, multiplex microsphere, MLPCN library | Lethal factor (Bacillus anthracis), P15917 | multiplex microsphere protease cleavage assay | inhibition, % at 10 µM | 360,000 tested, 0.12% active | AID 588501, 2011; note: plate controls were buffer without enzyme for full effect and enzyme alone for no effect
Target sequence (P15917 whole entry, looked up): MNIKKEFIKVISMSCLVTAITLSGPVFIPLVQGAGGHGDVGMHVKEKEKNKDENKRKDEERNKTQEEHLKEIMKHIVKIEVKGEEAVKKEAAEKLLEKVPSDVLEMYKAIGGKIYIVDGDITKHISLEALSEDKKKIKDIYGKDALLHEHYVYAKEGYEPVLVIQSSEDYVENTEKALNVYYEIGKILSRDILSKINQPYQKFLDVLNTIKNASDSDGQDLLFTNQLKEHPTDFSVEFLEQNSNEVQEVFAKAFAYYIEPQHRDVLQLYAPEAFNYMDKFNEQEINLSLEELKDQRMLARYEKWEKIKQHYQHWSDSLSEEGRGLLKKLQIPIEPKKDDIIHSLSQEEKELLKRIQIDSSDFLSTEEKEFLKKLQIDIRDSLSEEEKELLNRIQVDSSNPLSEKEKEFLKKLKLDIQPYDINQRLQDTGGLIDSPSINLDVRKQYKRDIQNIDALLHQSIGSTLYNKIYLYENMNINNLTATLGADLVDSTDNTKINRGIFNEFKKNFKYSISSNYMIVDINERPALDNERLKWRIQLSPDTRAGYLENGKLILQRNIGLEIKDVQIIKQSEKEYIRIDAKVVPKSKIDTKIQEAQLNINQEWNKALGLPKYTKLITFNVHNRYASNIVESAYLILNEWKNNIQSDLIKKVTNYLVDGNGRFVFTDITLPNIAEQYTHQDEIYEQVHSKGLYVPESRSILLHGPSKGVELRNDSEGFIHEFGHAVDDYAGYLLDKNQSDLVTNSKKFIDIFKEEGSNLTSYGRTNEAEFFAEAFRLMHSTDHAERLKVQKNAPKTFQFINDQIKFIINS
BoNT A protease – BoNT/A light chain protease inhibitors, primary screen, biochemical, flow cytometry, MLPCN library; Botulinum neurotoxin type A light chain protease (Clostridium botulinum A str. ATCC 3502); multiplex microsphere protease substrate cleavage; inhibition, % at 10 µM; 360,000 tested, 0.17% active; AID 588499, 2011; note: plate controls were buffer without enzyme for full effect and enzyme alone for no effect
BH1578 lux ind – inducers of Vibrio cholerae quorum light production without autoinducers, primary screen, BH1578 luxS cqsA deficient, single point. V. cholerae BH1578 lux reporter, luminescence, 6 h. activation, % at 18.7 µM. 350,000 tested, 0.16% active; in the data active = activation mostly above about 9.7%, no sharp cut-off; inconclusive = no clear call, values can overlap the other calls; inactive = mostly below about 3.7%
BJeLR viability – MLPCN primary cell-based screen for lethality selective to Ras in HRASV12 cells | BJeLR (HRASV12) viability, CellTiter-Glo ATP luminescence, 48 h | inhibition, % (no concentration beside the values) | 300,000 tested, 0.17% active | AID 1554, 2009; in the data active = inhibition above about 50%; inconclusive = no clear call, values can overlap the other calls
Active calls of the source: *; i = inactive; ? = inconclusive; . = not tested or not shown; + = active, no number. Cut-off read from the data, not from the text of the source, unless noted: active = inhibition above about 30%; inconclusive = no clear call, values can overlap the other calls; inactive = below that.

SMILES	BoNT F protease	Autofluor counter	Anthrax LF inh2	BoNT A protease	BH1578 lux ind	BJeLR viability
O=C(CCCn1c(=S)[nH]c2cc3c(cc2c1=O)OCO3)N1CCN(c2ccccn2)CC1	9	19027*	-1	?	i	.
CCc1nc2ccc(C(=O)NCCCn3ccnc3)cn2c1N(C)Cc1ccc(N(C)C)cc1	2	3660	-6	0	0	.
C[C@H]1CCCCO[C@H](CN(C)C(=O)C2CCCCC2)[C@@H](C)CN([C@@H](C)CO)C(=O)c2cc(NC(=O)NC3CCCCC3)ccc2O1	-1	3532	5	0	0	.
O=C1NC[C@H](CCCCN2C[C@H](Cc3ccc(O)cc3)N(CCC3CCCCC3)C(=O)C2=O)N(CCC2CCCCC2)C1=O	10	5639	-4	1	.	.
c1ccc(CCNc2cc(-c3ccc4ccccc4c3)nc3ccnn23)nc1	-9	2911	-3	0	-1	.
CC(=O)Nc1cc(C(F)(F)F)ccc1OCCOc1ccccc1	2	21706*	-4	?	i	2
CC1(C(=O)NS(=O)(=O)c2ccc(Cl)cc2)CCN1C(=O)c1cccc(F)c1 (stereo not given)	-4	3572	-4	0	-2	.
C=CCc1cccc(CNc2nc3ccccc3n2C(C)C)c1O	-3	23489*	-4	?	-1	11
CC1=CC(Cc2ccccc2)N(C)C(C(N)=O)C1 (stereo not given)	-1	5518	0	0	.	.
COc1ccccc1-n1c(-c2ccoc2)nc2ccccc2c1=O	-10	2217	-3	0	-2	.
Cc1ccc(N(Cc2cc(=O)[nH]c3ccccc23)C(=O)c2ccco2)cc1	2	23679*	-3	-1	i	1
CC1(C)Cc2nc3n[nH]c(N)c3cc2CO1	-4	24639*	-2	-3	i	6
Nc1nnnn1CC(=O)OCc1cccc(Br)c1	-2	23207*	-1	?	-2	8
O=S(=O)(Nc1ccc(Cc2ccncc2)cc1)c1cccs1	-17	9265	0	0	5	3
COc1ccc(-c2c(C)n([O-])c(C)c(C)[n+]2=O)cc1OC	-23	3706	-3	-1	0	4
O=C1C(=O)c2ccc(-c3ccccc3)cc2-c2ccccc21	0	16446*	-1	0	i	110*
C=CCN1C(=O)C(C)NC1=S (stereo not given)	?	3631	-7	4	-1	1
Cc1nn(-c2ccccc2)c2c1C(c1ccco1)C(C#N)=C(N)O2 (stereo not given)	-1	23537*	-7	?	-3	11
COc1ccc(C(NC(=O)C2CCN(CCOc3ccc(Cl)cc3)CC2)c2cccs2)cc1 (stereo not given)	-15	3257	-2	0	0	.
C=CCn1c(O)c(N=NC(=S)Nc2cccc(C)c2)c2ccccc21	-3	2362	9	30*	0	25
CC(C)COC(=O)C(C)Nc1n[nH]c(=S)[nH]c1=O (stereo not given)	3	3219	-11	-1	+	1
CSc1ccc(/C=N/NC(=O)c2cccs2)cc1	45*	3499	?	0	-1	-11
N#C/C(=C\c1ccccc1)C(=O)Nc1ccccn1	40*	3958	-17	-2	i	13
CC(C)CN1CCC(CN2CCNC(=O)C2=O)CC1	-5	4074	-6	-1	-3	.
COc1ccc(-c2ncccc2O)cc1	-7	2533	0	0	i	-1
SMILES	BoNT F protease	Autofluor counter	Anthrax LF inh2	BoNT A protease	BH1578 lux ind	BJeLR viability
CCCSc1nc2sc3c(c2c(=O)[nH]1)CCN(Cc1ccccc1)C3	?	8728	24	32*	i	-6
CCC(C(=O)NC(C)(C)C)N(Cc1ccc(OC)cc1)C(=O)c1snc(C(N)=O)c1N (stereo not given)	1	3803	6	0	-5	.
Cc1nn(Cc2c(F)c(F)c(F)c(F)c2F)c(C)c1NC(=O)c1ccc(COc2ccccc2Cl)cc1	2	8005	-4	-1	6	-13
COC(=O)[C@]12CCCCC=C1N(Cc1cccc3ccccc13)C(=O)[C@H](CC(=O)NCc1cccc(C(F)(F)F)c1)C2	1	4196	-10	-1	.	.
CC1(C(=O)NCc2cccs2)Cc2c(-c3cccc(C(F)(F)F)c3)ccnc2O1 (stereo not given)	-2	4134	-1	0	0	.
N=NC(=O)c1ccccc1Nc1c(O)[nH]c2ccccc12	-10	3785	-9	0	-1	.
Cc1ccccc1NC(=O)Cn1c(=O)n(C)c2ccccc21	-1	21084*	-2	-1	i	7
O=C1C2Sc3[nH]c(=O)sc3C(c3ccccc3)C2C(=O)N1c1ccc(Cl)cc1 (stereo not given)	8	2225	2	0	i	.
Nc1c(C(=O)NC23CC4CC(CC(C4)C2)C3)sc2nc3c(c(C(F)(F)F)c12)CCC3	-3	24363*	-2	?	i	-2
O=C(NCCO)/C(=C/c1ccc(Br)cc1)NC(=O)c1cccs1	0	23982*	-1	-2	0	6
CCOC(=O)c1c(-c2cc(OC)c(OC)c(OC)c2)csc1NC(=O)c1ccccc1	0	3874	-4	0	-1	.
CCOC(=O)C1=C(C)NC(=O)NC1c1ccc(Cl)cc1Cl (stereo not given)	2	20836*	-8	3	0	0
COc1cc(C(=O)Nc2ccc(S(=O)(=O)N3CCc4ccccc43)cc2)cc(OC)c1OC	-3	18077*	0	-2	-5	4
COCCN(Cc1ccc(C)cc1)C(=O)[C@H]1O[C@@H](n2ccc(=O)[nH]c2=O)[C@H](O)[C@@H]1O	-5	5351	1	0	.	.
CCCOc1ccc(NC(=O)C2CC(=O)N3CCCN=C3S2)cc1 (stereo not given)	0	23005*	0	2	-1	20
S=C(NC1CCCCC1)c1ccc2c(c1)OCO2	5	20422*	-2	5	0	-5
Cc1c(Cl)cccc1NC(=O)CSc1nnc(CCNC(=O)OC(C)(C)C)o1	4	22523*	-1	2	-6	2
CCOc1ccccc1Nc1nc(-c2sc(NC(=O)c3ccc([N+](=O)[O-])cc3)nc2C)cs1	.	.	.	.	.	78*
CCOC(=O)N1CCC(NC(=O)c2cc(C)c3c(C)nn(-c4ccccc4)c3n2)CC1	7	19067*	-8	4	0	21
Cc1cc(=O)n2nc(N3CCCC3C(=O)Nc3cccc(Cl)c3C)sc2n1 (stereo not given)	19	20778*	-5	-3	0	8
CCOC(=O)c1sc(NC(=O)CSc2nc(C)cc(-c3ccccc3)n2)c(C#N)c1C	-1	19559*	-7	2	0	-19
O=C(COc1ccccc1Br)NCc1ccccn1	1	22895*	-1	0	0	-28
